# Results as given in PubChem BioAssay AID449739 (Vanderbilt High Throughput Screening Facility, 2010).
# About 4,200 (4.2%) of roughly 100,000 compounds were called active. Many of the other results were omitted from the sample, so actives are more common in it than they were. Values without a mark were called inactive.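 The calls were made as follows: active = single-dose well whose peak fluorescence ratio is a statistical outlier from its plate by either plate-standardised score or position-corrected B-score; inactive = the rest.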
# Target: Voltage-dependent T-type calcium channel subunit alpha-1H (Homo sapiens) (UniProt O95180)
# Sequence (O95180 whole entry, looked up): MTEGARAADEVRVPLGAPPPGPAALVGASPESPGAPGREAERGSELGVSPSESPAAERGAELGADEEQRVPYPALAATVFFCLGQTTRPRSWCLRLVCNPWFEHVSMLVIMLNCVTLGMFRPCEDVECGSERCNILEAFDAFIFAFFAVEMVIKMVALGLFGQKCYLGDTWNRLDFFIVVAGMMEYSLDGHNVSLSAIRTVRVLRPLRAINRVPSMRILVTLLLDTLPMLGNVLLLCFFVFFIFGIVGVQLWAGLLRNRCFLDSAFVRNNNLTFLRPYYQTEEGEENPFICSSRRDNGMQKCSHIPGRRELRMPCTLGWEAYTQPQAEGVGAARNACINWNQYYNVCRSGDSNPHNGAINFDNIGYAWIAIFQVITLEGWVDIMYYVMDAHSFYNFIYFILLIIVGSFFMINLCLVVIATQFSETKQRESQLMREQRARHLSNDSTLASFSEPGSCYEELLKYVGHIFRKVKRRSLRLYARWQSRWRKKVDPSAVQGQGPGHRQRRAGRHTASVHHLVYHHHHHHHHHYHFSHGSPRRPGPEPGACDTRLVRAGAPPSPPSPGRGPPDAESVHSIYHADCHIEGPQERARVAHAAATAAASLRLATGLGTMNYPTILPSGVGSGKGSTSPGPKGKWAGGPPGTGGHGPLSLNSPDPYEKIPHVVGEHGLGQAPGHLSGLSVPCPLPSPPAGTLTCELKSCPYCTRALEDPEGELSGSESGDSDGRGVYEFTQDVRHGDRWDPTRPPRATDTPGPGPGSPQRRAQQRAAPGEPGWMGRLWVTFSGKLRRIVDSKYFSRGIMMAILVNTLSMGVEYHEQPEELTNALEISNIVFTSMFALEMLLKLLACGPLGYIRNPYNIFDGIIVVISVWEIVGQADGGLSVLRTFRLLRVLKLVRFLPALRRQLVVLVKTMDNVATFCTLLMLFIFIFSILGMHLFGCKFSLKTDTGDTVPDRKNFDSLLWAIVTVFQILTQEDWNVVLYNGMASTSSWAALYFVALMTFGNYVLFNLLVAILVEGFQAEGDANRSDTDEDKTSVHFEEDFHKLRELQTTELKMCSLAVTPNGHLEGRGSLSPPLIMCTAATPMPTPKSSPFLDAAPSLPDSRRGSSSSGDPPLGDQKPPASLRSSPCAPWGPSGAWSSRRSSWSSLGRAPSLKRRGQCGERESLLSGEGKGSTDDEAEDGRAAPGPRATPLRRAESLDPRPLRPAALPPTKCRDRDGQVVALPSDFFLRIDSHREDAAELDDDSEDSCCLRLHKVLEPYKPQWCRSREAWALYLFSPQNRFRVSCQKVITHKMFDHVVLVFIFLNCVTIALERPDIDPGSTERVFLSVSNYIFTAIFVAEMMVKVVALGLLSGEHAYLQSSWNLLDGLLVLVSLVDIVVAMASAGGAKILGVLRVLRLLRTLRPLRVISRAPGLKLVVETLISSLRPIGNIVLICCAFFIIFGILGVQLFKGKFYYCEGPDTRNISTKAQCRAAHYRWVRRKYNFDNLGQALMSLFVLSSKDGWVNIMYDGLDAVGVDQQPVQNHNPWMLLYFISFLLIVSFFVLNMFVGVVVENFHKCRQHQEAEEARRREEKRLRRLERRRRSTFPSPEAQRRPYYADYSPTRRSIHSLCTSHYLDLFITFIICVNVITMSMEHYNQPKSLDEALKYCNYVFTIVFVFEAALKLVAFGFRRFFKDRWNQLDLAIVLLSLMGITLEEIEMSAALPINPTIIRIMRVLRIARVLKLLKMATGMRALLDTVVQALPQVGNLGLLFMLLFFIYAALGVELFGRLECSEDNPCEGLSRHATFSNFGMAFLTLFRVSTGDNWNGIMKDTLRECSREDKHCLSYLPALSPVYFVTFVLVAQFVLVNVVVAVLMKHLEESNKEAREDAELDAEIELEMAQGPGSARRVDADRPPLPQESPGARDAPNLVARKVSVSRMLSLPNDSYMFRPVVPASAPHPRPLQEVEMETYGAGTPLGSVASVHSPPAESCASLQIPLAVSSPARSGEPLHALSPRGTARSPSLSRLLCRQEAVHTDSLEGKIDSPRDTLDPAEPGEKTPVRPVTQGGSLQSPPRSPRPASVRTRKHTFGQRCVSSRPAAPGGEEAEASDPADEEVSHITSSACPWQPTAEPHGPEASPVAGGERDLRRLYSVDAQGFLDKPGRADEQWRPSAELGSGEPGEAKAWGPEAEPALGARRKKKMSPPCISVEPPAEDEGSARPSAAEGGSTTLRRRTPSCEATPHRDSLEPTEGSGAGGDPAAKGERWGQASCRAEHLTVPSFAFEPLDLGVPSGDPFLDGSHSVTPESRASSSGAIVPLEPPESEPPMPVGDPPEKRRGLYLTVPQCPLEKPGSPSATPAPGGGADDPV
# Experiment: Cav3.2 calcium influx blockers – cell-based, Fluo-4 calcium fluorescence, FDSS, MLSMR library, primary screen (AID 449739)
# Conditions: Cav3.2-expressing cells, at 10 µM, hits give low values
row,Structure (SMILES),B-score
1,COc1ccc2c(c1)[C@]13CCCCC1C(C2)N(C)CC3 (stereo not given in full),1.06
2,CCCCCn1c(=O)c(C(=O)Nc2c(C)n(C)n(-c3ccccc3)c2=O)c(O)c2ccccc21,-7.21 (active)
3,COc1cc(Cn2c(N)c(C(=O)NCc3ccco3)c3nc4ccccc4nc32)cc(OC)c1OC,-1.47 (active)
4,CCCC[N+]1(C)C2CC(OC(=O)C(CO)c3ccccc3)CC1C1OC12 (stereo not given),-0.292
5,CCOC(=O)c1c(N)n(Cc2ccccc2)c2nc3ccccc3nc12,-0.856
6,CCC(=NCCCO)c1c(O)n(-c2ccc(OC)cc2)c(=O)[nH]c1=O,-0.0478
7,COC(=O)C1=C(c2cc3ccccc3o2)C[C@@H]2CC[C@H]1N2C(=O)NC1CCCCC1,-0.929
8,C=CC12CN(C)[C@@H]3C4CO[C@H](C[C@H]41)[C@]1(C(=O)Nc4ccccc41)[C@@H]32 (stereo not given in full),-0.174
9,COC(=O)C1=C(c2ccccc2)C[C@@H]2CC[C@H]1N2C(=O)N1CCCCC1,0.364
10,CNCC(O)c1cc(F)c(OCc2ccccc2)c(OCc2ccccc2)c1F (stereo not given),-0.0158
11,CCOC(=O)c1c(N)n(CCN2CCOCC2)c2nc3ccccc3nc12,0.618
12,O=C(COc1ccc2ccccc2c1)N1CCN(Cc2ccncc2)CC1,0.31
13,COC(=O)C1=C(c2cc3ccccc3s2)C[C@@H]2CC[C@H]1N2C(=O)NC(C)C,0.726
14,CN(C)C(=O)NC(O)C(Cl)(Cl)Cl (stereo not given),-0.859
15,COC(=O)C1=C(c2cc3ccccc3s2)C[C@@H]2CC[C@H]1N2C(=O)NCc1cccc2ccccc12,-4.11 (active)
16,COC(=O)C1=C(c2cc3ccccc3s2)C[C@@H]2CC[C@H]1N2C(=O)NCCO,0.584
17,COc1c(O)ccc2c1-c1c3c(cc4c1C(C2)N(C)CC4)OCO3 (stereo not given),0.137
18,COC(=O)C1=C(c2ccccc2)C[C@@H]2CC[C@H]1N2C(=O)NCc1ccco1,0.641
19,CCCCCn1c(=O)c(C(=O)NCc2ccccn2)c(O)c2ccccc21,-1.65
20,C[C@@]1([C@@H](NP(=O)(c2ccccc2)c2ccccc2)c2ccccc2)C[C@H]1CCO,-0.319
21,CCCCCCN=C(CC)c1c(O)n(CCCC)c(=O)[nH]c1=O,-6.91 (active)
22,NCC(O)c1ccc(O)cc1 (stereo not given),1.98
23,CC(C)(C)[C@]1(O)C[C@@H]2OC(=O)C[C@@]23C(=O)O[C@@H]2OC(=O)[C@H](O)[C@]213,0.0998
24,CC1C2Cn3c(nc4ccccc43)C1N(C)O2 (stereo not given),0.301
25,COc1ccc2c(c1O)-c1cccc3c1[C@@H](C2)N(C)CC3,-2.61
26,Cc1ccc(N(C)C(=O)Oc2cccc3ccc(C)nc23)cc1,-6.07 (active)
27,CCCCn1c(O)c(C(CC)=NCc2ccco2)c(=O)[nH]c1=O,-0.626
28,CC(C)(C)c1ccc(CN2C(=O)CN=C(c3ccccc3)c3ccccc32)cc1,-5.08 (active)
29,CC[C@H]1CC2CN3CCc4c([nH]c5ccccc45)C(C(=O)OC)(C2)C13 (stereo not given in full),-1.28
30,C[N+]1(C)CCOC(O)(c2ccc(-c3ccc(C4(O)C[N+](C)(C)CCO4)cc3)cc2)C1 (stereo not given),0.445
